Laboratory results published in PubChem BioAssay (NCI).
The panel holds about 83,000 compounds, 20% with a hit somewhere; the sample as a whole holds those more often.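 Percent growth is the endpoint: 0 to 100 indicates growth inhibition (40 means 60% inhibition), 0 means no net growth, and negative values indicate cell death.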 Values without a mark were called inactive. Active and inactive are the calls of the source. The calls were made as follows: active = growth percent below 10; inactive = the rest.

Assays:
Assay in all cases: NCI-60 one-dose screen, 48 h (100 = growth as untreated, 0 = no growth, -100 = all killed)
Conditions in all cases: 10 µM unless noted
NCI-H23 lung = system: NCI-H23 lung
NCI-H226 lung = system: NCI-H226 lung
NCI-H322M lung = system: NCI-H322M lung
HOP-62 NSCLC = system: HOP-62 NSCLC
NCI-H460 lung = system: NCI-H460 lung
HOP-92 NSCLC = system: HOP-92 NSCLC
NCI-H522 lung = system: NCI-H522 lung
A549/ATCC NSCLC = system: A549/ATCC NSCLC
786-0 renal = system: 786-0 renal
COLO 205 colon = system: COLO 205 colon
DU-145 prostate = system: DU-145 prostate
K-562 leukemia = system: K-562 leukemia
MALME-3M melanoma = system: MALME-3M melanoma
MDA-MB-231 breast = system: MDA-MB-231 breast
RXF 393 renal = system: RXF 393 renal
SF-268 CNS = system: SF-268 CNS
SF-295 CNS = system: SF-295 CNS
SF-539 CNS = system: SF-539 CNS
UACC-257 melanoma = system: UACC-257 melanoma
M14 melanoma = system: M14 melanoma

| Structure (SMILES) | growth (NCI-H23 lung) | growth (NCI-H226 lung) | growth (NCI-H322M lung) | growth (HOP-62 NSCLC) | growth (NCI-H460 lung) | growth (HOP-92 NSCLC) | growth (NCI-H522 lung) | growth (A549/ATCC NSCLC) | growth (786-0 renal) | growth (COLO 205 colon) | growth (DU-145 prostate) | growth (K-562 leukemia) | growth (MALME-3M melanoma) | growth (MDA-MB-231 breast) | growth (RXF 393 renal) | growth (SF-268 CNS) | growth (SF-295 CNS) | growth (SF-539 CNS) | growth (UACC-257 melanoma) | growth (M14 melanoma) |
| --- | --- | --- | --- | --- | --- | --- | --- | --- | --- | --- | --- | --- | --- | --- | --- | --- | --- | --- | --- | --- |
| C=C(C)[C@@H]1CC[C@]2(C(N)=O)CC[C@]3(C)[C@H](CC[C@@H]4[C@@]5(C)C/C(=C/c6cccnc6)C(=O)C(C)(C)[C@@H]5CC[C@]43C)[C@@H]12 | 18.9% [100 µM] | 9.08% [100 µM] (active) | 12.7% [100 µM] | 3.06% [100 µM] (active) | -42.8% [100 µM] (active) | 16.8% [100 µM] | -16.8% [100 µM] (active) | 14.2% [100 µM] | 18.1% [100 µM] | -23.6% [100 µM] (active) | 24.6% [100 µM] | 6.74% [100 µM] (active) | -19.7% [100 µM] (active) | 0.809% [100 µM] (active) | -8.8% [100 µM] (active) | 39.3% [100 µM] | 6.69% [100 µM] (active) | -14.3% [100 µM] (active) | 20.8% [100 µM] | 15.7% [100 µM] |
| C=C(C)[C@@H]1CC[C@]2(C(=O)N3CCN(C)CC3)CC[C@]3(C)[C@H](CC[C@@H]4[C@@]5(C)C/C(=C/c6ccncc6)[C@H](O)C(C)(C)[C@@H]5CC[C@]43C)[C@@H]12 | 4.32% [100 µM] (active) | -51% [100 µM] (active) | -27% [100 µM] (active) | -38.6% [100 µM] (active) | -67.4% [100 µM] (active) | -39.3% [100 µM] (active) | -46.3% [100 µM] (active) | 16.2% [100 µM] | -90.8% [100 µM] (active) | -74.8% [100 µM] (active) | -12.4% [100 µM] (active) | -13.4% [100 µM] (active) | -55.1% [100 µM] (active) | -48.5% [100 µM] (active) | -88.5% [100 µM] (active) | 4.1% [100 µM] (active) | -53.6% [100 µM] (active) | -72% [100 µM] (active) | -31.2% [100 µM] (active) | -13.6% [100 µM] (active) |
| C=C(C)[C@@H]1CC[C@]2(COC(=O)c3ccccc3C(=O)O)CC[C@]3(C)[C@H](CC[C@@H]4[C@@]5(C)CC[C@H](OC(=O)c6ccccc6C(=O)O)C(C)(C)[C@@H]5CC[C@]43C)[C@@H]12 | 6.7% [100 µM] (active) | 25.9% [100 µM] | 30.7% [100 µM] | 3.17% [100 µM] (active) | 19.7% [100 µM] | -22.3% [100 µM] (active) | 46.8% [100 µM] | 51.3% [100 µM] | 1.64% [100 µM] (active) | 99.3% [100 µM] | 29.7% [100 µM] | 44.7% [100 µM] | 30.7% [100 µM] | -26.2% [100 µM] (active) | -21.9% [100 µM] (active) | 18% [100 µM] | 10.2% [100 µM] | 10.6% [100 µM] | 92.9% [100 µM] | 29.6% [100 µM] |
| CC1(C)C(=NO)C(C)(C)C1=NO | 111% | 103% | 99.6% | 117% | 105% | 88.7% | 94.1% | 103% | 110% | 116% | 114% | 98.8% | 116% | 123% | 112% | 103% | 108% | 117% | 95.4% | 99.5% |
| COc1ncc(-c2ccc3nccc(C#CCCCCC(=O)O)c3c2)cc1NS(=O)(=O)c1ccc(F)cc1F | 44% | 46.4% | 18.3% | 29.9% | 12.3% | -21.7% (active) | 43.4% | 14.8% | 3.82% (active) | 28.6% | 40.9% | 78.6% | -21.4% (active) | 41.9% | -20% (active) | 36.5% | 6.94% (active) | -9.14% (active) | -2.67% (active) | 13.9% |
| CC1(C)CC[C@]23CC[C@]4(C)[C@H](CC[C@@H]5[C@@]6(C)C/C(=C/c7cccnc7)C(=O)C(C)(C)[C@@H]6CC[C@]54C)[C@H]2[C@H]1OC3=O | 46.7% [100 µM] | 24.6% [100 µM] | 65.2% [100 µM] | 25.2% [100 µM] | 23.2% [100 µM] | 24.8% [100 µM] | 30.5% [100 µM] | 44.8% [100 µM] | 45.5% [100 µM] | 23.1% [100 µM] | 56.9% [100 µM] | 33% [100 µM] | 31.2% [100 µM] | 35.8% [100 µM] | 38.8% [100 µM] | 66.3% [100 µM] | 46.7% [100 µM] | 63.2% [100 µM] | 31.9% [100 µM] | 52.1% [100 µM] |
| Clc1ccc(/C=N/Nc2nc3ccccc3s2)c(Cl)c1 | 90.4% | 100% | 93.4% | 87.9% | 41.8% | 44.6% | 97.2% | 73.7% | 90.7% | 88.4% | 97.9% | 91% | 79.6% |  | 114% | 85.4% | 97.5% | 100% | 93.5% | 121% |
